Tb PYK inh – blocks Trypanosoma brucei pyruvate kinase. Q57TT1. TbPYK enzyme, Kinase-Glo Plus ATP luminescence, 45 min. Potency, µM (series often up to 76.8 µM), inactives show at the highest dose activity, negative = inhibition, hits mostly inhibitors. hit rate 0.12% among 410,000; also: % is scaled to controls: 0 for no effect and ±100 for the full control effect; nearly all actives have a fitted effect of over 50% in size
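T. brucei PYK with substrate was exposed to pin-transferred compounds across a concentration series, then started with 130 uM ADP (final). After 45 min at room temperature, Kinase-Glo Plus luminescence was read, normalized and curve-fitted.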
LmPK inh – LmPK (Leishmania mexicana) enzyme inhibition; Q27686; purified LmPK, Kinase-Glo ATP luminescence, 1 h; Potency, µM (top dose mostly 57.5 µM), for inactives: at the highest dose activity change, negative = inhibition, actives largely listed as inhibitors; hit rate 0.37% among 290,000; also: % is scaled to controls: 0 for no effect and ±100 for the full control effect
Target sequence (Q27686 whole entry, looked up): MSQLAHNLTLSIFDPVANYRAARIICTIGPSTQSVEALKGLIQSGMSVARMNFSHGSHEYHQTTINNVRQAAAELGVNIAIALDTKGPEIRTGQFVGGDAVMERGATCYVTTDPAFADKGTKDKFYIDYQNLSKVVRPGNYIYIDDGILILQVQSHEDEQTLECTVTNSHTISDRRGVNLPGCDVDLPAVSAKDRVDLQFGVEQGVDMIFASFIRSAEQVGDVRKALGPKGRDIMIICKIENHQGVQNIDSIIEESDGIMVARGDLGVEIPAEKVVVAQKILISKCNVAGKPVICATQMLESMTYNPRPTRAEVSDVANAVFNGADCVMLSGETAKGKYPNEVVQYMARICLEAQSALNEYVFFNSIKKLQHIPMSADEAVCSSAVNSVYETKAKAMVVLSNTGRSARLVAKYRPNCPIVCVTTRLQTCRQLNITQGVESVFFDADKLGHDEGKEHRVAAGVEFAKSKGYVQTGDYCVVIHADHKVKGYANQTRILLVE
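Purified LmPK (0.1 nM) with 0.5 mM PEP and 0.1 mM ADP in imidazole buffer pH 7.2 with MgCl2/KCl, 1 h at room temperature. ATP formed was read by luciferase luminescence and normalized to no-enzyme and uninhibited controls.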
Giardia FBPA inh-1 – inhibitors of Giardia lamblia fructose-1,6-bisphosphate aldolase. purified Giardia FBPA. Potency, µM (top dose mostly 59.6 µM), without a hit: top-dose activity, negative = inhibition, hits mostly inhibitors. hit rate 0.71% among 290,000. AID 2451; also: % is scaled to controls: 0 for no effect and ±100 for the full control effect; nearly all actives have a fitted effect of over 55% in size
Target sequence (A8B2U2 whole entry, looked up): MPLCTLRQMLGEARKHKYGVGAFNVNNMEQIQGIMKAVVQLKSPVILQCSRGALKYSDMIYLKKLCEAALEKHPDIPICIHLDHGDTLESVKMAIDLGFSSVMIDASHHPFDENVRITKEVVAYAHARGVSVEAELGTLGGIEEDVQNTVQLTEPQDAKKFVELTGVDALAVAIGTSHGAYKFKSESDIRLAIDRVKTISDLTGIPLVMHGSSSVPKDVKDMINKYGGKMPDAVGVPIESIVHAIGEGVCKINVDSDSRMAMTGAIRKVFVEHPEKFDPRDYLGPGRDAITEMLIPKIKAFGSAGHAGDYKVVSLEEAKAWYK
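40 nM FBPA preincubated 10 min at RT with compound (up to 57.5 uM final), then substrate plus GAPDH/TPI/NAD/arsenate coupling and diaphorase/resazurin added. Fluorescence read after 20 min at RT, 525/598 nm.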
RE007 growth inh – less growth of the S. pombe RE007 Vpr strain; S. pombe RE007 Vpr strain, BacTiter-Glo ATP luminescence, 24 h; Potency, µM (doses to about 92.2 µM), inactives show at the highest dose activity change, negative = less growth, most hits filed as inhibitors; hit rate 0.21% among 360,000; active = well fitted falling curve with a large enough effect; inconclusive = small, poorly fitted or top-dose-only effect; inactive = no such curve, though single readings can be large or run the other way; also: % is scaled to controls: 0 for no effect and ±100 for the full control effect; nearly all actives have a fitted effect of over 50% in size
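Fission yeast strain RE007, carrying one chromosomally integrated HIV-1 vpr copy, was seeded at OD 0.01 in PMG+AL medium with 23 nL pinned compound. After 24 h at 30 °C and 99% humidity, viability was read by BacTiter-Glo luminescence.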
NS1 inh – blocks influenza NS1 protein function; hit rate 0.4% among 270,000; Potency, µM (doses to about 46.1 µM), for inactives: top-dose activity, positive = more growth; calls by dose curve; also: actives are rising curves; nearly all actives have a fitted effect of over 50% in size
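OD600 was taken as the measure of yeast growth restored by compound in an NS1-expressing S. cerevisiae strain. Cells had been washed out of glucose medium and diluted 1:100 into galactose -URA medium, pH 6.0.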
Sm TGR inh – S. mansoni TGR enzyme inhibition | Q962Y6 | purified TGR, DTNB reduction, TNB absorbance 405 nm | Potency, µM (highest dose often 114 µM), inactives show top-dose activity change, negative = inhibition, most hits filed as inhibitors | hit rate 3% among 360,000; also: % is scaled to controls: 0 for no effect and ±100 for the full control effect; nearly all actives have a fitted effect of over 60% in size
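TGR 20 nM + NADPH 100 uM (dispensed conc.), cpd preinc 15 min RT; start with NADPH (500 uM addition) then DTNB (15 mM addition). Kinetic TNB absorbance, 405 nm filter. Four-parameter Hill fit across titration.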
Giardia growth – blocks growth of Giardia lamblia trophozoites. Potency, µM (series often up to 57.5 µM), without a hit: top-dose activity change, negative = inhibition, most hits filed as inhibitors. shares compounds with Giardia FBPA inh-1. Giardia lamblia trophozoite growth inhibition. hit rate 5% among 1,500;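 also: trophozoites exposed to compound for 48 h at 37 °C; % is scaled to controls: 0 for no effect and ±100 for the full control effect; nearly all actives have a fitted effect of over 70% in size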
Mammal cell tox – counter-screen for Giardia aldolase inhibitors: mammalian cell toxicity; shares compounds with Giardia FBPA inh-1; mammalian cell viability counter-screen, qHTS; Potency, µM (titrated, usually from 57.5 µM), for the others: at the highest dose viability change, negative = toxicity, most hits filed as inhibitors; hit rate 4% among 1,500;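 also: Chinese hamster ovary cells used as mammalian cytotoxicity surrogate; viability measured as cellular ATP by luminescence; compound exposure lasted 48 h before reading; % is scaled to controls: 0 for no effect and ±100 for the full control effect; nearly all actives have a fitted effect of over 60% in size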
Giardia FBPA inh-2 – confirmation of Giardia fructose-bisphosphate aldolase inhibitors | Potency, µM (series often up to 57.5 µM), for the others: at the top dose activity change, negative = inhibition, actives largely listed as inhibitors | hit rate 5% among 1,500 | purified Giardia aldolase enzyme activity, qHTS | shares compounds with Giardia FBPA inh-1; also: % is scaled to controls: 0 for no effect and ±100 for the full control effect; nearly all actives have a fitted effect of over 45% in size
Rabbit aldolase – rabbit FBP aldolase inhibition by Giardia aldolase hits; shares compounds with Giardia FBPA inh-1; Rabbit muscle FBPA enzyme inhibition, selectivity counter-screen; Potency, µM (doses to about 57.5 µM), for inactives: at the highest dose activity, negative = inhibition, hits mostly inhibitors; hit rate 4% among 1,500; also: % is scaled to controls: 0 for no effect and ±100 for the full control effect; nearly all actives have a fitted effect of over 60% in size
GAPDH counter – GAPDH inhibition flagged for Giardia aldolase hits | shares compounds with Giardia FBPA inh-1 | GAPDH coupling enzyme counterscreen, biochemical, qHTS | Potency, µM (top dose mostly 57.5 µM), without a hit: at the highest dose activity change, negative = inhibition, actives largely listed as inhibitors | hit rate 6% among 1,500 | AID 2795; also: % is scaled to controls: 0 for no effect and ±100 for the full control effect; nearly all actives have a fitted effect of over 55% in size
* hit, by the source's call; ? = inconclusive; / = no result shown; [ ] = remark or other dose. Most compounds without a hit are left out; they make up all but 3.5% or so of the library. Unless noted, calls follow the shape of the dose curve; as a rule, active = well fitted curve in the direction sought with a large enough effect; inconclusive = small, poorly fitted or top-dose-only effect, or another doubt; inactive = no such curve, though single readings can be large; an effect the other way counts as inactive or inconclusive. Potency is read from the fitted curve at half-maximal effect.

SMILES	Tb PYK inh	LmPK inh	Giardia FBPA inh-1	RE007 growth inh	NS1 inh	Sm TGR inh	Giardia growth	Mammal cell tox	Giardia FBPA inh-2	Rabbit aldolase	GAPDH counter
NS(=O)(=O)c1ccc(NC(=S)NC(=O)c2ccc(Br)o2)cc1	-12%	-4%	18µM*	-4%	2%	-6%	7%[10.4 µM]	0%	-3%	6%	6%
Cc1ccc(/C=C/C(=O)OCC(=O)NCc2cccs2)o1	-10%	/	/	-8%	/	/	/	/	/	/	/
CCN(CC)c1nc(N2CCN(CCO)CC2)nc2ccccc12	3%	-3%	13µM*	10%	1%	5%	-15%	-10%	6%	3%	12%
CCn1cc(S(=O)(=O)c2ccc(C)cc2C)c(=O)c2cc(F)c(N3CCCCC3)cc21	-6%	/	/	/	/	3%	/	/	/	/	/
CCCCCC(=O)NNC(=S)NC(=O)c1ccccc1[N+](=O)[O-]	-8%	-2%	-2%	-13%	2%	0%	/	/	/	/	/
COc1ccc(-c2nnc(NC(=O)c3ccccc3C)o2)cc1	2%	4%	16µM*	-13%	-58%	-17%	?	-15%	-1%	-6%	-10%
CCC(C)NCCOc1ccc(C(C)(C)c2ccccc2)cc1 (stereo not drawn)	-4%	10%	18µM*	7%	0%	1%	?	-9%	9%	10%	0%
O=C(N/N=C/c1ccccn1)c1cccc(S(=O)(=O)Nc2ccccc2Cl)c1	-10%	-1%	16µM*	9%	-5%	61%	?	-10%	6%	-20%	?
Cc1ccc(-c2noc(-c3ccc(N4CCN(C)CC4)c([N+](=O)[O-])c3)n2)cc1	5%	/	/	/	/	-5%	/	/	/	/	/
Cc1ccc(CNc2nnc(C)c3nnn(Cc4ccc(F)cc4)c23)cc1	3%	/	/	/	/	0%	/	/	/	/	/
CC(=O)Nc1cc(OC(C)=O)c2nonc2c1OC(C)=O	-5%	15%	0.045µM*	-9%	7%	8.9µM*	?	16µM*	3.5µM*	4.5µM*	2µM*
O=C(Nc1cc(Cl)ccc1Cl)c1ccco1	3%	6%	11%	-5%	-25%	-13%	/	/	/	/	/
CN(C)CCNC(=O)CN1C(=O)COc2ccc(S(=O)(=O)N3CCCC3)cc21	-2%	/	/	/	/	-2%	/	/	/	/	/
COc1ccc(Cn2ccnc2SCC(=O)Nc2ccc3c(c2)OCCO3)cc1	-1%	/	/	/	/	-3%	/	/	/	/	/
O=C(c1sc2cc(F)ccc2c1Cl)N1CCN(c2cccc(Cl)c2)CC1	-1%	7%	0%	-12%	16%	-5%	/	/	/	/	/
CN1CCN(C(=S)NC(=O)c2ccc(-c3ccccc3)cc2)CC1	-24%	-1%	18µM*	1%	-3%	2%	-11%[10.4 µM]	2%	6%	12%	-5%
CCN(CC(=O)Nc1ccc(NC(C)=O)cc1)CC(=O)Nc1ccc(Cl)c(Cl)c1	-15%	-17%	7.9µM*	-15%	2%	0%	-6%[10.4 µM]	-6%	7%	5%	5%
O=C(NNC(=O)c1ccccc1[N+](=O)[O-])c1ccccn1	0%	-5%	16µM*	-14%	5%	19%	-15%[10.4 µM]	-16%	-5%	-6%	-14%
COc1ccccc1N1CCN(C(=O)C(F)F)CC1	1%	5%	1%	-5%	-6%	20%[11.4 µM]	/	/	/	/	/
O=C(O)c1cc2nccc(-c3ccc(F)cc3)n2n1	-3%	-2%	18µM*	-19%	3%	-15%	23%	-2%	13%	11%	6%
CCn1c(O)c(C(c2ccccn2)c2c(O)n(CC)c(=S)[nH]c2=O)c(=O)[nH]c1=S	-23%	-6%	18µM*	4%	-7%	-21%	18%[10.4 µM]	5%	-6%	12%	11%
FC(F)(F)c1nnc2c(Sc3ccccc3)nc3ccccc3n12	2%	2%	17%	-12%	3%	?	/	/	/	/	/
O=CN1CCN(C(=S)NC(=O)c2ccc(Cl)cc2)CC1	-4%	-5%	10µM*	2%	3%	-16%	-5%[38.3 µM]	10%	2%	5%	-7%
CN(CCCS(=O)(=O)[O-])c1ccc(/C=C/c2ccc3ccccc3[n+]2C)cc1	-11%	-5%	-1%	-24%	-1%	0%	/	/	/	/	/
COc1ccc(N2C(=O)C(Cl)=C(Nc3ccccc3OC)C2=O)cc1	-6%	0%	-5%	9%	13%	-1%	/	/	/	/	/
SMILES	Tb PYK inh	LmPK inh	Giardia FBPA inh-1	RE007 growth inh	NS1 inh	Sm TGR inh	Giardia growth	Mammal cell tox	Giardia FBPA inh-2	Rabbit aldolase	GAPDH counter
COCc1cc(C)nc2sc3c(=O)n(-c4cc(C)ccc4C)nnc3c12	0%	/	/	/	/	3%	/	/	/	/	/
CCCn1nnc(NC(=S)NC(=O)C(C)(C)C)n1	-11%	-5%	5.6µM*	-21%	-3%	-24%	-4%[38.3 µM]	-7%	-1%	-4%	-5%
C=CCN(CC#CCOc1ccccc1OC)CC=C	/	-1%	20µM*	/	4%	-2%	0%[10.4 µM]	8%	5%	15%	1%
Cc1ccc(-c2nnc(Nc3ccc(O)cc3)c3ccccc23)cc1S(=O)(=O)N1CCCCC1	2%	/	/	/	/	-8%	/	/	/	/	/
O=C(COc1ccccc1F)Nc1ccccc1OCc1cc(=O)n2ccccc2n1	-2%	/	/	/	/	0%	/	/	/	/	/
COc1ccc(S(=O)(=O)Cc2ccc(C(=O)N3CCC(C(N)=O)CC3)o2)cc1	-2%	6%	2%	-3%	?	-19%	/	/	/	/	/
CCOc1ccc(C(=S)N2CCN(C)CC2)cc1	?	-4%	18µM*	1%	/	3%	-24%	-8%	-5%	1%	1%
O=C(CSc1nc2c(c(=O)[nH]1)CN(Cc1ccc3c(c1)OCO3)CC2)Nc1ccccc1Cl	3%	/	/	/	/	1%	/	/	/	/	/
O=C(Nc1ccc(Cl)cc1Cl)c1cc(S(=O)(=O)N2CCCCCC2)ccc1F	-5%	/	/	/	/	4%	/	/	/	/	/
CCN(CC(=O)NCc1ccccc1Cl)CC(=O)Nc1c(F)cccc1F	5%	-6%	18µM*	2%	-6%	-8%	44%	0%	8%	4%	11%

Screening results (PubChem BioAssay)
